High-throughput results: PubChem BioAssay, several laboratories
HIF activator: HIF pathway transcriptional activators, primary screen, cell-based, U2OS HRE-luciferase, luminescence | 300,000 tested, 0.32% active | U2OS HRE-luciferase reporter; normalized: DMSO 0%, desferrioxamine 100% | activation, % at 7.5 µM (by protocol);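 active = mean activation of at least 10% of the iron chelator positive control signal, with at least half of replicates also reaching 10%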
ALR H2O2 inh: inhibitors of human ALR sulfhydryl oxidase, primary screen, biochemical, H2O2 detection, HRP-luminol luminescence, single point | FAD-linked sulfhydryl oxidase ALR (Homo sapiens), P55789 | purified ALR, DTT oxidation | AID 485317, 2010 | 290,000 tested, 3.8% active | inhibition, % (concentration not given with the values);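 active = mean replicate inhibition above about 79%, with every replicate also reaching it, limit read from the data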
Target sequence (P55789 whole entry, looked up): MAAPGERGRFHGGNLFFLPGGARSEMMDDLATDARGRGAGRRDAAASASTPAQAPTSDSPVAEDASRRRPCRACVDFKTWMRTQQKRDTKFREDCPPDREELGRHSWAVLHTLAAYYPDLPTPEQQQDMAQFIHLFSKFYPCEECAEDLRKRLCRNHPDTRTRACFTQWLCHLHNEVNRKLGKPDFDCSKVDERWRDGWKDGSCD
M18AAP inhibitor: PfM18AAP inhibitors, malaria aminopeptidase, primary screen, biochemical, QFRET, recombinant enzyme; 290,000 tested, 1.2% active; AID 1822, 2009; H-Glu-NHMec fluorogenic cleavage; M18 aspartyl aminopeptidase (Plasmodium falciparum 3D7); inhibition, % at 7.35 µM;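 active = inhibition above the campaign mean inhibition over all tested compounds plus 3 SD, cut at about 28% in these data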
Mot1-301 SUMO: yeast Mot1-301 growth rescue at high temperature, primary screen, SUMOylation pathway inhibitor project, S. cerevisiae, ATP luminescence, 38.5C; growth rescue, % at 18.8 µM; 320,000 tested, 1% active; S. cerevisiae Mot1-301 growth rescue; percent above DMSO median, 100 means doubled; AID 2716, 2010;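 active = every valid replicate shows activation above 250% relative to neutral control wells; inactive = the rest, any valid replicate at or below 250%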
Mot1 SUMO dose: growth restoration of Mot1-301 yeast on galactose, dose response, SUMO pathway inhibitor project, whole organism, S. cerevisiae, ATP luminescence, cherry-picked samples. shares compounds with Mot1-301 SUMO. S. cerevisiae Mot1-301 galactose growth, 24 h; -100 = growth of slx-deleted rescue strain. growth activity, percent, % at 42 µM. 2,300 tested, under 10 active;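 active = Signal drops as the depositor expects, and the fitted half-maximal dose is no more than ten times the top valid tested dose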;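 also: more negative values mean stronger growth rescue toward the control strain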
Large screens that a line does not name were inactive (follow-up assays come after a bar, where shown). Hits are enriched below; roughly 5.3% of the tested compounds scored in any of these assays.

COC(=O)c1ccncc1C(=O)Nc1ccc(Oc2ncc(C(F)(F)F)cc2Cl)cc1	Mot1-301 SUMO 369.4 | Mot1 SUMO dose inactive
COc1ccc(NC(=O)Nc2cccc3c2O[C@H](CN(C)C(=O)Nc2ccc4c(c2)OCO4)[C@@H](C)CN([C@H](C)CO)C3=O)cc1	none (no result: HIF activator, M18AAP inhibitor)
Cc1ccc(-c2csc3ncnc(SCC(=O)NCC4CCCO4)c23)cc1 (stereo not given)	none (no result: HIF activator, M18AAP inhibitor)
COc1ccc(/C=N/NC(=O)c2c(C)nc3ccccn23)cc1[N+](=O)[O-]	Mot1-301 SUMO 569 | Mot1 SUMO dose inactive
CCOC(=O)c1nn(-c2ccc(F)cc2)c(=O)cc1OCC(=O)Nc1ccc(OCC)cc1	none (no result: ALR H2O2 inh, M18AAP inhibitor)
COc1cc(OC)cc(-c2c(C#Cc3ccsc3)c3cc(-c4ccc(OC)nc4)ccc3n2C)c1	none (no result: HIF activator, M18AAP inhibitor)
O=C(/C=C/c1ccc(F)cc1)NCC1(c2ccccc2)CCOCC1	Mot1-301 SUMO 542 | Mot1 SUMO dose inactive
CN(CC(=O)Nc1cccnc1)S(=O)(=O)c1ccc(Br)cc1	none
COc1ccc(-n2c(O)c(C=NC3CC3)c(=O)[nH]c2=O)cc1	none
CC1C(C#N)=C(N)OC2=C1C(=O)CC(c1ccccc1)C2 (stereo not given)	none (no result: Mot1-301 SUMO)
CCc1nnc(NS(=O)(=O)c2ccc(NC(=O)Nc3ccc(OC)cc3)cc2)s1	none (no result: ALR H2O2 inh)
Nc1ccc(C2(c3ccc(N)cc3)OC(=O)c3ccccc32)cc1	Mot1-301 SUMO 497.4 | Mot1 SUMO dose inactive
Cc1ccc(CSC2=NCCN2C(=O)C2CC2)cc1	none
CCN(CC)CCNc1nc(SC)nc2sc3c(c12)CCN(C)C3	none
CCOC(=O)c1cc(NC(=O)NC2CCCCC2)c(C)nc1C	none
CCn1c(SCc2nc3ccccc3[nH]2)nnc1-c1cccnc1	Mot1-301 SUMO 634.9 | Mot1 SUMO dose inactive
O=C(CC(C(=O)N1CCc2ccccc21)n1ccnc1)NCc1cccnc1 (stereo not given)	none (no result: ALR H2O2 inh)
CS(=O)(=O)N(CC(=O)Nc1ccccc1C(=O)N1CCCC1)c1ccc2c(c1)OCO2	Mot1-301 SUMO 822 | Mot1 SUMO dose inactive
Clc1ccc(CONc2ncnc3nonc23)c(Cl)c1	Mot1-301 SUMO active | Mot1 SUMO dose inactive
CC(C)(O)[C@H]1Cc2cc3ccc(=O)oc3cc2O1	none
NC(Cc1ccccc1)C(O)(c1ccccc1)c1ccccc1 (stereo not given)	none
CN(C)S(=O)(=O)N1CCc2ccccc2C1	Mot1-301 SUMO active | Mot1 SUMO dose inactive
O=C(c1ccc(CS(=O)(=O)c2ccccc2)o1)N1CCOCC1	Mot1-301 SUMO 372 (no result: HIF activator) | Mot1 SUMO dose inactive
O=C(COc1ccc(C(=O)c2ccccc2)cc1)NCC1CCCCC1	none
CCc1cccc(NC(=O)CC2Oc3ccccc3NC2=O)c1 (stereo not given)	none
Cc1onc(-c2ccccc2)c1C(=O)N(Cc1ccco1)Cc1cccs1	none (no result: ALR H2O2 inh, Mot1-301 SUMO)
Cc1cc(NC(=O)CC2CCCC2)ccc1Br	Mot1-301 SUMO 386 | Mot1 SUMO dose inactive
O=[N+]([O-])c1cccc(-c2nc3ccc([N+](=O)[O-])cc3[nH]2)c1	Mot1-301 SUMO 359.0 | Mot1 SUMO dose inactive
CCOC(=O)C1CCCN(C(=O)c2cc(-c3ccc(F)cc3)nc3ccccc23)C1 (stereo not given)	Mot1-301 SUMO 463.4 | Mot1 SUMO dose inactive
O=C(O)Cc1ccc(NC(=S)Nc2ccc(Br)cc2Cl)cc1	none
CCOC(=O)c1c(C)[nH]c(C(=O)COC(=O)c2ccncc2)c1C	Mot1-301 SUMO active | Mot1 SUMO dose inactive
CC1=CS(=O)(=O)CC1Sc1ncn[nH]1 (stereo not given)	Mot1-301 SUMO 557.4 | Mot1 SUMO dose inactive
CCOC(=O)C1C(=O)NC(SCC(=O)Nc2nccs2)=C(C#N)C1c1ccccc1OCC (stereo not given)	Mot1-301 SUMO 633 | Mot1 SUMO dose inactive
Cc1cccc(C(=O)NCCN2CCN(c3ccccc3)CC2)c1	none (no result: ALR H2O2 inh)
Cc1ccc(C2C(C(=O)c3cccs3)=C(O)C(=O)N2c2ccc(S(N)(=O)=O)cc2)cc1 (stereo not given)	Mot1-301 SUMO 932 (no result: ALR H2O2 inh) | Mot1 SUMO dose inactive
COC(=O)c1cccc(NC(=O)c2cccnc2)c1	Mot1-301 SUMO active | Mot1 SUMO dose inactive
Cc1cc(C)nc(N/N=C/c2ccccc2OCc2ccc(Br)cc2)n1	none
COc1cccc(/C=C2/C(=O)NN(c3ccc(Br)cc3)C2=O)c1O	Mot1-301 SUMO 528 | Mot1 SUMO dose inactive
c1ccc(CNc2ccc3ccccc3n2)nc1	Mot1-301 SUMO 364.7 | Mot1 SUMO dose inactive
Cc1ccc(N2C(=O)CC(C)CC2=O)cc1	none
Cc1ccc(S(=O)(=O)N2[C@@H](c3ccccc3F)C(C(=O)O)=CC[C@H]2c2ccc3c(c2)OCO3)cc1	Mot1-301 SUMO 497 (no result: HIF activator, M18AAP inhibitor) | Mot1 SUMO dose inactive
CCOC(=O)c1cnc2ccc(Cl)cc2c1N1CCN(C)CC1	Mot1-301 SUMO 616.0 | Mot1 SUMO dose inactive
Cc1ccc(S(=O)(=O)N2c3ccc(S(N)(=O)=O)cc3CC2C)cc1 (stereo not given)	Mot1-301 SUMO active | Mot1 SUMO dose inactive
CC1CCc2sc3c(c2C1)c(=O)n(CC(=O)O)c(=O)n3Cc1ccc(Cl)cc1 (stereo not given)	none (no result: ALR H2O2 inh)
CC(C)(C)NC(=O)NC(=O)CN1CCN(S(=O)(=O)c2ccc3c(c2)OCCO3)CC1	Mot1-301 SUMO 988 (no result: ALR H2O2 inh) | Mot1 SUMO dose inactive
Cc1ccccc1-c1nnnn1C1CCS(=O)(=O)C1 (stereo not given)	Mot1-301 SUMO active | Mot1 SUMO dose inactive
CC(=O)c1c(C)[nH]c(C(=O)OCc2ccc(F)cc2Cl)c1C	none
O=C(CN1CCN(S(=O)(=O)c2ccc(Br)cc2)CC1)N/N=C/c1ccc(Br)s1	none
O=C1c2ccccc2C(=O)N1CCc1c[nH]c2ccc(O)cc12	none
O=C(CC1NC(=S)NC1=O)c1ccc(Cl)cc1 (stereo not given)	none
Cc1ccc(S(=O)(=O)NCCS(=O)(=O)N2CCN(c3ccc(F)cc3)CC2)cc1	Mot1-301 SUMO 543 (no result: M18AAP inhibitor) | Mot1 SUMO dose inactive
CC(C)CNc1cc(=O)n(C)c(=O)n1C	Mot1-301 SUMO 392.0 | Mot1 SUMO dose inactive
Cn1c(CCN2CCOCC2)nc2cc(NC(=O)COc3ccccc3)ccc21	Mot1-301 SUMO active | Mot1 SUMO dose inactive
O=C(Nc1c(Cl)cc(Cl)cc1C(=O)NCCN1CCOCC1)c1ccc(Cl)cc1Cl	none
NS(=O)(=O)c1ccc(Sc2ccccn2)c([N+](=O)[O-])c1	none (no result: ALR H2O2 inh)
